# In PubChem BioAssay (NCI):
# This is part of a sample that, as a whole, favours compounds with a hit. Of some 79,000 tested, about 15% had one in any assay. Values without a mark were called inactive. The source made the active and inactive calls. No stated cut-off is given here; in the data, active means growth inhibition above about 70%; inactive means the rest.
# Tests used:
# [1] = NCI Yeast Anticancer Drug Screen. Data for the wt1 strain (AID 149);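 further: 0% = growth of vehicle-treated wt1 cultures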; settings: S. cerevisiae wt1 strain (SPY 50644) growth inhibition, hits give high values
# Method in brief: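 Measured: growth of wt1 yeast under compound versus vehicle treatment, reported as inhibition.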
# [2] = NCI Yeast Anticancer Drug Screen. Data for the rad50EPP+ strain (AID 151);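 further: 0% = growth of vehicle-treated control cultures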; settings: S. cerevisiae rad50 mutant strain, hits give high values
# Method in brief: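 Exposing the rad50EPP+ strain to each compound, growth was compared with vehicle-only cultures to give inhibition.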
# [3] = NCI Yeast Anticancer Drug Screen. Data for the mgt1 strain (AID 153); settings: S. cerevisiae mgt1 mutant growth inhibition, hits give high values
# Method in brief: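 Genetically defined yeast (mgt1) treated with compound; inhibition of growth expressed against vehicle-treated controls.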
# [4] = NCI Yeast Anticancer Drug Screen. Data for the rad50 strain (AID 155);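 further: 0% = growth of vehicle-only cultures of the same strain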; settings: S. cerevisiae rad50 strain growth inhibition, hits give high values
# Method in brief: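 Growth of the mutant yeast was measured after compound exposure and referenced to vehicle-treated cultures.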
# [5] = NCI Yeast Anticancer Drug Screen. Data for the mec2-1 strain (AID 157); settings: S. cerevisiae mec2-1 strain, hits give high values
# Method in brief: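 Readout is yeast growth inhibition, normalised to vehicle-treated controls, in the mec2-1 strain exposed to compound.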
# [6] = NCI Yeast Anticancer Drug Screen. Data for the rad14 strain (AID 159);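 further: 0% = growth of vehicle-treated control cultures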; settings: S. cerevisiae rad14 strain growth inhibition, hits give high values
# Method in brief: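 Here, inhibition of yeast growth was measured after compound exposure, using a strain with a genetic defect in DNA damage repair and vehicle-treated cultures as the reference.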
# [7] = NCI Yeast Anticancer Drug Screen. Data for the cln2 rad14 strain (AID 165);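 further: 0% = growth equal to vehicle treated cultures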; settings: S. cerevisiae cln2 rad14 strain, hits give high values
# Method in brief: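 Relative to vehicle controls, growth inhibition of compound-treated cln2 rad14 yeast was recorded.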
# [8] = NCI Yeast Anticancer Drug Screen. Data for the bub3 strain (AID 167); settings: S. cerevisiae bub3 mutant strain, hits give high values
# Method in brief: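 Whole-cell yeast assay. The mutant strain was incubated with compounds, and growth inhibition was determined by comparison with vehicle-treated cells.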
# [9] = NCI Yeast Anticancer Drug Screen. Data for the wt2 strain (AID 169);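 further: 0% = growth of vehicle-treated yeast cultures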; settings: S. cerevisiae wt2 strain growth inhibition, hits give high values
# Method in brief: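 Values express reduction in yeast growth under compound treatment, referenced to vehicle-treated cells.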
# [10] = NCI Yeast Anticancer Drug Screen. Data for the mlh1 strain (AID 171);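 further: 0% = growth of vehicle-treated control cultures of the same strain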; settings: S. cerevisiae mlh1 strain growth inhibition, hits give high values
# Method in brief: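 Steps: expose the defined-mutant yeast strain to compound; expose a parallel culture to vehicle; measure growth; express compound effect as inhibition relative to the vehicle culture.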
# [11] = NCI Yeast Anticancer Drug Screen. Data for the sgs1 strain (AID 173);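 further: 0% = growth of vehicle-only control cultures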; settings: S. cerevisiae sgs1 mutant, hits give high values
# Method in brief: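 Treat defined-mutant yeast with compound; measure growth; calculate inhibition relative to vehicle-treated cells.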
# [12] = NCI Yeast Anticancer Drug Screen. Data for the mlh1 rad18 strain (AID 175); settings: S. cerevisiae mlh1 rad18 strain growth inhibition, hits give high values
# Method in brief: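 Test agents were incubated with a yeast strain of defined genotype (DNA damage repair defect). Inhibition of growth was derived by comparison with vehicle-exposed cultures.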
# [13] = NCI Yeast Anticancer Drug Screen. Data for the sgs1 mgt1 strain (AID 161);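 further: 0% = growth of cultures given vehicle only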; settings: S. cerevisiae sgs1 mgt1 strain, hits give high values
# Method in brief: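 Compounds are added to genetically altered yeast, and growth is compared with cultures given vehicle alone to give percent inhibition.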
# [14] = NCI Yeast Anticancer Drug Screen. Data for the CLN2oe strain (AID 163);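 further: 0% = growth of vehicle-only control cultures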; settings: S. cerevisiae CLN2oe strain, hits give high values
# Method in brief: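 Values reflect how much compound exposure reduced yeast growth, referenced to vehicle-exposed cells. Assay organism is a strain with a defined genetic change affecting cell-cycle control.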
# [15] = NCI Yeast Anticancer Drug Screen. Data for the rad18 strain (AID 177); settings: S. cerevisiae rad18 mutant growth inhibition, hits give high values
# Method in brief: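 A genetically defined yeast mutant impaired in DNA damage repair was treated with test compounds, then its growth was measured against cultures receiving vehicle alone.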
# [16] = at 5.0 µM (retest, dose inferred, filed as 0.5)
# [17] = at 50.0 µM (retest, dose inferred, filed as 5.0)
smiles,measurement,setting,value
CNC(=O)OCc1c(COC(=O)NC)c(-c2ccc(Cl)c(Cl)c2)n2c1CCC2,growth inhibition,[1]; at 1.2 µM,-53%
same,growth inhibition,[1]; at 3.7 µM,-56%
same,growth inhibition,[1]; at 11.0 µM,-48%
same,growth inhibition,[1]; at 33.0 µM,71% (active)
same,growth inhibition,[1]; at 100.0 µM,98% (active)
same,growth inhibition,[2]; at 1.2 µM,-19%
same,growth inhibition,[2]; at 3.7 µM,-21%
same,growth inhibition,[2]; at 11.0 µM,-31%
same,growth inhibition,[2]; at 33.0 µM,-28%
same,growth inhibition,[2]; at 100.0 µM,4%
same,growth inhibition,[3]; at 1.2 µM,-66%
same,growth inhibition,[3]; at 3.7 µM,-73%
same,growth inhibition,[3]; at 11.0 µM,-69%
same,growth inhibition,[3]; at 33.0 µM,95% (active)
same,growth inhibition,[3]; at 100.0 µM,98% (active)
same,growth inhibition,[4]; at 1.2 µM,-51%
same,growth inhibition,[4]; at 3.7 µM,-51%
same,growth inhibition,[4]; [16],17%
same,growth inhibition,[4]; at 11.0 µM,-37%
same,growth inhibition,[4]; at 33.0 µM,87% (active)
same,growth inhibition,[4]; [17],98% (active)
same,growth inhibition,[4]; at 50.0 µM,84.9% (active)
same,growth inhibition,[4]; at 100.0 µM,97% (active)
same,growth inhibition,[5]; at 1.2 µM,-74%
same,growth inhibition,[5]; at 3.7 µM,-47%
same,growth inhibition,[5]; [16],-5%
same,growth inhibition,[5]; at 11.0 µM,-32%
same,growth inhibition,[5]; at 33.0 µM,85% (active)
same,growth inhibition,[5]; [17],98% (active)
same,growth inhibition,[5]; at 50.0 µM,87.5% (active)
same,growth inhibition,[5]; at 100.0 µM,98% (active)
same,growth inhibition,[6]; at 1.2 µM,-34%
same,growth inhibition,[6]; at 3.7 µM,-36%
same,growth inhibition,[6]; at 11.0 µM,-31%
same,growth inhibition,[6]; at 33.0 µM,98% (active)
same,growth inhibition,[6]; at 100.0 µM,98% (active)
same,growth inhibition,[7]; [16],38%
same,growth inhibition,[7]; [17],99% (active)
same,growth inhibition,[7]; at 50.0 µM,86.9% (active)
same,growth inhibition,[8]; at 1.2 µM,-58%
same,growth inhibition,[8]; at 3.7 µM,-61%
same,growth inhibition,[8]; [16],52%
same,growth inhibition,[8]; at 11.0 µM,-35%
same,growth inhibition,[8]; at 33.0 µM,93% (active)
same,growth inhibition,[8]; [17],99% (active)
same,growth inhibition,[8]; at 50.0 µM,55.6%
same,growth inhibition,[8]; at 100.0 µM,97% (active)
same,growth inhibition,[9]; at 1.2 µM,-14%
same,growth inhibition,[9]; at 3.7 µM,-14%
same,growth inhibition,[9]; at 11.0 µM,-14%
same,growth inhibition,[9]; at 33.0 µM,62%
same,growth inhibition,[9]; at 100.0 µM,97% (active)
same,growth inhibition,[10]; at 1.2 µM,-94%
same,growth inhibition,[10]; at 3.7 µM,-90%
same,growth inhibition,[10]; at 11.0 µM,-81%
same,growth inhibition,[10]; at 33.0 µM,98% (active)
same,growth inhibition,[10]; at 100.0 µM,97% (active)
same,growth inhibition,[11]; at 1.2 µM,-11%
same,growth inhibition,[11]; at 3.7 µM,-20%
same,growth inhibition,[11]; at 11.0 µM,-29%
same,growth inhibition,[11]; at 33.0 µM,88% (active)
same,growth inhibition,[11]; at 100.0 µM,97% (active)
same,growth inhibition,[12]; [16],5%
same,growth inhibition,[12]; [17],97% (active)
same,growth inhibition,[12]; at 50.0 µM,91.2% (active)
COc1ccc2sc3cccc(NCCN(C)C)c3c(=O)c2c1,growth inhibition,[1]; at 1.2 µM,1%
same,growth inhibition,[1]; at 3.7 µM,6%
same,growth inhibition,[1]; at 11.0 µM,3%
same,growth inhibition,[1]; at 33.0 µM,2%
same,growth inhibition,[1]; at 100.0 µM,10%
same,growth inhibition,[2]; at 1.2 µM,6%
same,growth inhibition,[2]; at 3.7 µM,8%
same,growth inhibition,[2]; at 11.0 µM,17%
same,growth inhibition,[2]; at 33.0 µM,25%
same,growth inhibition,[2]; at 100.0 µM,61%
same,growth inhibition,[4]; at 1.2 µM,0%
same,growth inhibition,[4]; at 3.7 µM,1%
same,growth inhibition,[4]; [16],-14%
same,growth inhibition,[4]; at 11.0 µM,2%
same,growth inhibition,[4]; at 33.0 µM,7%
same,growth inhibition,[4]; [17],-10%
same,growth inhibition,[4]; at 50.0 µM,25.2%
same,growth inhibition,[4]; at 100.0 µM,31%
same,growth inhibition,[5]; at 1.2 µM,3%
same,growth inhibition,[5]; at 3.7 µM,4%
same,growth inhibition,[5]; [16],-3%
same,growth inhibition,[5]; at 11.0 µM,6%
same,growth inhibition,[5]; at 33.0 µM,9%
same,growth inhibition,[5]; [17],3%
same,growth inhibition,[5]; at 50.0 µM,-4.1%
same,growth inhibition,[5]; at 100.0 µM,12%
same,growth inhibition,[6]; at 1.2 µM,-1%
same,growth inhibition,[6]; at 3.7 µM,-1%
same,growth inhibition,[6]; at 11.0 µM,-1%
same,growth inhibition,[6]; at 33.0 µM,9%
same,growth inhibition,[6]; at 100.0 µM,33%
same,growth inhibition,[13]; [16],-9%
same,growth inhibition,[13]; [17],38%
same,growth inhibition,[13]; at 50.0 µM,54.6%
same,growth inhibition,[14]; at 1.2 µM,-3%
same,growth inhibition,[14]; at 3.7 µM,-10%
same,growth inhibition,[14]; at 11.0 µM,-4%
same,growth inhibition,[14]; at 33.0 µM,-4%
same,growth inhibition,[14]; at 100.0 µM,17%
same,growth inhibition,[7]; [16],3%
same,growth inhibition,[7]; [17],6%
same,growth inhibition,[7]; at 50.0 µM,31.6%
same,growth inhibition,[8]; at 1.2 µM,-4%
same,growth inhibition,[8]; at 3.7 µM,-3%
same,growth inhibition,[8]; [16],9%
same,growth inhibition,[8]; at 11.0 µM,-3%
same,growth inhibition,[8]; at 33.0 µM,-1%
same,growth inhibition,[8]; [17],5%
same,growth inhibition,[8]; at 50.0 µM,-4.65%
same,growth inhibition,[8]; at 100.0 µM,1%
same,growth inhibition,[10]; at 1.2 µM,-1%
same,growth inhibition,[10]; at 3.7 µM,2%
same,growth inhibition,[10]; at 11.0 µM,3%
same,growth inhibition,[10]; at 33.0 µM,4%
same,growth inhibition,[10]; at 100.0 µM,18%
same,growth inhibition,[11]; at 1.2 µM,2%
same,growth inhibition,[11]; at 3.7 µM,1%
same,growth inhibition,[11]; at 11.0 µM,3%
same,growth inhibition,[11]; at 33.0 µM,2%
same,growth inhibition,[11]; at 100.0 µM,16%
same,growth inhibition,[12]; [16],-1%
same,growth inhibition,[12]; [17],-9%
same,growth inhibition,[12]; at 50.0 µM,67.3%
same,growth inhibition,[15]; at 1.2 µM,0%
same,growth inhibition,[15]; at 3.7 µM,0%
same,growth inhibition,[15]; at 11.0 µM,2%
same,growth inhibition,[15]; at 33.0 µM,9%
same,growth inhibition,[15]; at 100.0 µM,27%
